Assay outcomes (PubChem BioAssay)
Rows were chosen to be rich in hits. Some 11% of all compounds tested hit in one or more screens of this group.
JMJD2A Tudor – inhibitors of human JMJD2A Tudor domain; O75164; AlphaScreen JMJD2A-Tudor / H3K4me3 peptide binding; Potency, µM (highest dose often 114 µM), without a hit: at the top dose activity change, negative = inhibition, hits mostly inhibitors; 4.4% of 390,000 active; AID 504339; further: potency means the concentration at half of the fitted maximal effect; on the % scale 0 is the no-effect control and ±100 the full control effect; nearly all actives have a fitted effect of over 50% in size
HP1b chromo inh – HP1-beta chromodomain-methylated histone interaction inhibition | P83916 | 0.56% of 390,000 active | AlphaScreen HP1-beta / biotin-H3K9me3 peptide binding | AID 540317 | Potency, µM (highest dose often 114 µM), inactives show at the top dose activity change, negative = inhibition, usual class: inhibitors; further: potency means the concentration at half of the fitted maximal effect; nearly all actives have a fitted effect of over 70% in size
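AlphaScreen: HP1-beta (50 nM) preformed 30 min with biotin-H3(1-18)K9me3 peptide (50 nM) in PBS pH 7.4, 0.01% Tween-20. Compound added for 30 min at RT, then streptavidin donor/nickel chelate acceptor beads (10 ug/mL) for 30 min.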
BAZ2B block – inhibitors of human BAZ2B bromodomain. Q9UIF8. AlphaScreen BAZ2B-H3K14Ac peptide displacement. Potency, µM (series often up to 114 µM), without a hit: at the top dose activity change, negative = inhibition, most hits filed as inhibitors. 4.4% of 360,000 active. AID 504333; further: potency means the concentration at half of the fitted maximal effect; on the % scale 0 is the no-effect control and ±100 the full control effect; nearly all actives have a fitted effect of over 60% in size
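AlphaScreen displacement: compounds (up to 110uM) incubated 30 min at room temperature with a preformed 50 nM BAZ2B/50 nM biotinylated H3K14Ac peptide complex in PBS pH 7.4 with Tween-20. Donor and acceptor beads at 10 ug/mL final added, 20 min light-protected before reading.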
L3MBTL1 block – blocks human L3MBTL1; Q9Y468; AlphaScreen L3MBTL1–H3K9me1 peptide binding; Potency, µM (doses to about 57.1 µM), for inactives: at the highest dose activity, negative = inhibition, usual class: inhibitors; 0.66% of 230,000 active; AID 485360; further: potency means the concentration at half of the fitted maximal effect; on the % scale 0 is the no-effect control and ±100 the full control effect; nearly all actives have a fitted effect of over 60% in size
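First, the protein-peptide complex forms for 30 min at room temperature (L3MBTL1 50 nM, biotinylated H3K9me1 peptide 75 nM). Next, compounds are pin-transferred and incubated 30 min. Finally, AlphaScreen beads are added and read after 30 min.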
PI5P4K alpha inh – PI5P4K alpha (human) kinase inhibition | AID 652105 | PI5P4Kalpha enzyme, ADP-Glo luminescence, 60 min; hits give low values | 1.2% of 330,000 active | max response, % | P48426; active means max response of -50% or lower; inconclusive means between -30% and -50%; inactive means -30% or higher; further: value at the top dose of about 77 µM; on the % scale 0 is the no-effect control and ±100 the full control effect
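ADP-Glo luminescence end-point read after a 60 min room-temperature kinase reaction of PI5P4Kalpha plus substrate, initiated with ATP at 5 microM final. Buffer: 0.038 M HEPES pH 7.4, EGTA, 0.1% CHAPS, 5% DMSO.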
G9a inh – G9a (human) methyltransferase inhibition; AID 504332; Potency, µM (series often up to 102 µM), for the others: at the highest dose activity, negative = inhibition, actives largely listed as inhibitors; 8.8% of 350,000 active; Q96KQ7; G9a H3K9 monomethylation, AlphaScreen, 2 h; further: potency means the concentration at half of the fitted maximal effect; on the % scale 0 is the no-effect control and ±100 the full control effect; nearly all actives have a fitted effect of over 75% in size
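Methyltransferase reactions run at room temperature for 2 h (20 nM enzyme, 500 nM biotin-H3K9 peptide, 20 uM SAM) after a 15 min compound preincubation; product detected by AlphaScreen beads and anti-H3K9me1 antibody.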
Starred values were filed as active, the others as inactive; ? = inconclusive; / = no result shown; ! = not confirmed by another sample; [ ] = dose if it differs, or a comment. Unless noted, the call rests on the fitted dose curve; in most records, active means well fitted inhibition curve with a large enough effect; inconclusive means small, poorly fitted or top-dose-only effect; inactive means no such curve, though single readings can be large or run the other way.

SMILES	JMJD2A Tudor	HP1b chromo inh	BAZ2B block	L3MBTL1 block	PI5P4K alpha inh	G9a inh
CCOCCN1CCN(C2c3ccccc3CSc3ccccc32)CC1 (stereo not drawn)	13µM*	?	/	/	-3	/
Cc1cc2nc3c(=O)[nH]c(=O)nc-3n(C[C@H](O)[C@H](O)[C@H](O)COP(=O)(O)OP(=O)(O)OC[C@H]3O[C@@H](n4cnc5c(N)ncnc54)[C@H](O)[C@@H]3O)c2cc1C	/	/	/	/	/	-29%[12.7 µM]
Nc1ncc(S(=O)(=O)NCc2ccccc2)cn1	-4%	10%[57 µM]	4%	/	/	7%[59 µM]
CCCCOP(=O)(OCCCC)C1(NS(=O)(=O)c2ccccc2)C=CC(=O)c2ccccc21 (stereo not drawn)	?	?	-7%	-3%	2	1.8µM*
COc1ccccc1N1CC(C(=O)Nc2nnc(SCc3cccnc3)s2)CC1=O (stereo not drawn)	-15%	37%	-3%	/	2	/
COc1cc(NC(=O)Nc2cccc(Cl)c2)c(OC)cc1NC(=O)CN1CCCCC1	45µM*	?	40µM*	-6%	18	13µM*
CCC(Oc1ccccc1F)C(=O)N1CCC(c2nc3ccccc3s2)CC1 (stereo not drawn)	-6%	103%	12%	/	/	28%[59 µM]
CS(=O)(=O)N(CC(=O)NCc1ccc2c(c1)OCO2)Cc1ccccc1	18µM*	?	-13%	/	?	-26%[12.7 µM]
O=C(CCCSc1nc2ccccc2[nH]1)N1CCN(c2ccccc2)CC1	-34%	9%	-37%	7%	/	45µM*
CCN(CC)c1ccc(N=C2C=CC(=O)C=C2NC(C)=O)cc1	10µM*	25µM*	/	/	-28	/
CCS(=O)(=O)c1ncc(N(Cc2ccco2)Cc2ccccc2F)c(C(=O)Nc2cccc(Cl)c2)n1	-14%	52%	-23%	/	/	-4%[59 µM]
COc1cc(/C=N/Nc2ccc(Cl)c(C(=O)O)c2)ccc1OC(=O)c1ccccc1F	?	-11%	?	/	1	40µM*
COc1ccc(S(=O)(=O)Nc2ccc(N3CCOCC3)cc2)cc1[N+](=O)[O-]	-15%	33%	-30%	-5%	3	45µM*
O=c1c2ccccc2nnn1CSc1nnc2sc3ccccc3n12	/	/	-4%	8%	/	7.1µM*
COc1cc(C(C#N)N2CCC(c3ccccc3)=N2)ccc1O (stereo not drawn)	-5%	23%	-1%	/	1	10µM*
CC1(C(=O)NC2CCCCC2)Cc2ccccc2C(=O)N1Cc1ccc(Cl)cc1 (stereo not drawn)	1%	39%	4%	/	/	7%[59 µM]
COc1ccc(NC(=O)CN2C(=O)CSc3ccc(S(=O)(=O)N(C)C)cc32)cc1Cl	-24%	30%	-4%	/	/	-34%[59 µM]
O=c1oc2ccccc2c2c1C1O[C@](c3ccsc3)(Cc3ccccc31)O2	/	/	8.9µM*	/	/	/
Cc1c(C#N)c(O)n(C)c(=O)c1N=Nc1ccc(S(N)(=O)=O)cc1	-27%	9%	-38%	/	-15	-11%[59 µM]
CCn1c(C)nc2cc(S(N)(=O)=O)ccc21	14µM*	-3%	4%	17%	-20	/
Cc1ccc2[nH]c(=O)c(CN(CCCO)Cc3nnnn3Cc3ccccc3)cc2c1	-4%[57.1 µM]	6%[57 µM]	/	/	/	/
CC1(C)CC(=O)C2=C(C1)NC(SCC(=O)Nc1ccccc1)=C(C#N)C2c1ccco1 (stereo not drawn)	-35%	2%	-37%	-10%	2	-1%[12.7 µM]
CCC(=O)C1=C(c2ccc(Cl)cc2)N(C(=O)CC)n2c(C)nnc2S1	8%	16%	9%	/	/	14%[59 µM]
CCCCCCCCCCCCCCCC[N+](C)(C)CC	-8%	17%	6%	27%	-63*	14µM*!
Cc1ccc(NC(=O)COc2ccc(Br)cc2C)cc1	1%	24%	-2%	19%	9	5%[59 µM]
Cc1ccccc1NC(=O)CSc1n[nH]c(-c2ccccn2)n1	3.5µM*	60%	2.8µM*	/	-5	12%
CN1CCCc2cc(C=O)ccc21	-10%	28%	9%	-2%	-4	-49%[59 µM]
